Results filed as inconclusive are left out. A call without a number means that no potency is given here. Active and inactive are the calls of the source. Unless noted, calls follow the shape of the dose curve; as a rule, active = well fitted curve in the direction sought with a large enough effect; inconclusive = small, poorly fitted or top-dose-only effect, or another doubt; inactive = no such curve, though single readings can be large; an effect the other way counts as inactive or inconclusive.
Legend:
[1] = P-glycoprotein substrates identified in KB-8-5-11 adenocarcinoma cell line, qHTS therapeutic library screen (AID 1346987); also: nearly all actives have a fitted effect of over 65% in size
Outline: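 Compounds are pinned in dose-response onto KB-8-5-11 cells (500 cells/well, colchicine-free medium) and left 72 h at 37 degree C. CellTiter-Glo luminescence then yields AC50 values.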

[2] = Natriuretic polypeptide receptor (hNpr1) antagonism - Pilot counterscreen GloSensor control cell line (AID 1347045; calls by dose curve; also: series mostly up to about 38 µM)
Outline: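 Control counterscreen: luciferase cGMP-biosensor HEK293 cells (no Npr1) received compound for 30 min at room temperature after GloSensor substrate loading. Luminescence was measured before and 20 min after soluble guanylyl cyclase activation by 50 uM nitroprusside.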

[3] = biological target: Atrial natriuretic peptide receptor 2 (Homo sapiens) (UniProt P20594); assay: Natriuretic polypeptide receptor (hNpr2) antagonism - Pilot subtype selectivity assay (AID 1347050; calls by dose curve)
Atrial natriuretic peptide receptor 2 (Homo sapiens), sequence (P20594 whole entry, looked up): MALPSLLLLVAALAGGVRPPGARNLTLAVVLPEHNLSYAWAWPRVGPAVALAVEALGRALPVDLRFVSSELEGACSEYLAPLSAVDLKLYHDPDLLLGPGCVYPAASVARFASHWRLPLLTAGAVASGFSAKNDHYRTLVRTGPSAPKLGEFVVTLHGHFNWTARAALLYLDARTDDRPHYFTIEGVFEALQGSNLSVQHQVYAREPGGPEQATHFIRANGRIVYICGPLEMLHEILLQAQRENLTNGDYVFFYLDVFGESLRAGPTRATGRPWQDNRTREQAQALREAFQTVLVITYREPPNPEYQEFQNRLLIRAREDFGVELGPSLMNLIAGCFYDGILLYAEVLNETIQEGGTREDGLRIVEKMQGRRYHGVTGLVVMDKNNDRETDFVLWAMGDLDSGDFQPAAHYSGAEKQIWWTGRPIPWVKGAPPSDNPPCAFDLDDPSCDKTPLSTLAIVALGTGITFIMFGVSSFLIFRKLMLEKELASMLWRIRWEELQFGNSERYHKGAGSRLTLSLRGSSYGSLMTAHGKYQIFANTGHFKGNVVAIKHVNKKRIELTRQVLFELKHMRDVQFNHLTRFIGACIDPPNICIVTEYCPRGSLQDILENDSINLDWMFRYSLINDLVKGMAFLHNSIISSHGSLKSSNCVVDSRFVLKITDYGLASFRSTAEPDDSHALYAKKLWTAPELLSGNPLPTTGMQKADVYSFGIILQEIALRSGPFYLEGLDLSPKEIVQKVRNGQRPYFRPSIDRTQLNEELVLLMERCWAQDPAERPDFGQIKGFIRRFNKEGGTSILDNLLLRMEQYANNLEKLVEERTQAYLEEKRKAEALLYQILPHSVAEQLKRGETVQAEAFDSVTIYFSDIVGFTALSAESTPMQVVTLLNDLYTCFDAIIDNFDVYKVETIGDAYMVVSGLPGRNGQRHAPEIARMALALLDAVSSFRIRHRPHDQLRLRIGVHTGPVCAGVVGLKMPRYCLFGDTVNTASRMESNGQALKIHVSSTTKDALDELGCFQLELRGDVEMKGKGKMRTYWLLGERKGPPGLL
Outline: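 Antagonist mode: compounds (LOPAC1280, seven 1:5 dilutions) added 30 min before 1 nM hNppC stimulation of hNpr2-HEK293 cGMP-sensor cells; luminescence read before and 20 min after agonist at ambient temperature.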

[4] = biological target: T1, Tyrosine-protein phosphatase non-receptor type substrate 1 (Homo sapiens) + Leukocyte surface antigen CD47 (Homo sapiens) (UniProt P78324+Q08722); assay: CD47-SIRPalpha protein protein interaction - LANCE assay qHTS validation (AID 1347057; active = well fitted curve in the direction sought with a large enough effect in the signal ratio, with a control signal flat, not every such curve was filed as active; the % refers to the signal ratio; also: series mostly up to about 38 µM)
T1 sequence (P78324 whole entry, looked up, the tested form may be a part): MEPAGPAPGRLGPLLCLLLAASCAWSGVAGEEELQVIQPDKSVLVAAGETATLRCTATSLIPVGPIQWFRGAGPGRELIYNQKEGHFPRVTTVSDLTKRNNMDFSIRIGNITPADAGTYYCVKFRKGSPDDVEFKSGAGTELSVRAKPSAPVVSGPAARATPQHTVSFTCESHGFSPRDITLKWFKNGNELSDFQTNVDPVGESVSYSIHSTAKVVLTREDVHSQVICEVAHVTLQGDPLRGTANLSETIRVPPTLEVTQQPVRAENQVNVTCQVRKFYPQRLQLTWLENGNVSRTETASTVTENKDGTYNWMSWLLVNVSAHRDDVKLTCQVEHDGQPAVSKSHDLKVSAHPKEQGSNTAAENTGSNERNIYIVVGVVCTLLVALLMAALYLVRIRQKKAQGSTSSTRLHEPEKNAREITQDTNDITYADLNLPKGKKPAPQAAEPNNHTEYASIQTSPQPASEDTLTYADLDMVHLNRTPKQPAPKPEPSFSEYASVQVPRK
T1 sequence (Q08722 whole entry, looked up, the tested form may be a part): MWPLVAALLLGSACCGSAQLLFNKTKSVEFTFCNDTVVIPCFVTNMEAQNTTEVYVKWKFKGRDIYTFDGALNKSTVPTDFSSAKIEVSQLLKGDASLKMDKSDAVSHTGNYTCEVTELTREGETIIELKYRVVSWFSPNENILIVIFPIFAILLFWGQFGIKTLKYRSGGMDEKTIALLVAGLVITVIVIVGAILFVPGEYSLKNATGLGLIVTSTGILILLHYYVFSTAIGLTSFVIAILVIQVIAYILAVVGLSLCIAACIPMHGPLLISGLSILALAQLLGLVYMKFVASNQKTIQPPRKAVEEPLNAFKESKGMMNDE
Outline: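 Inhibition of soluble CD47/SIRPalpha ectodomain association by titrated compounds, measured as 665/615 nm time-resolved FRET ratio after sequential 30 min room-temperature incubations.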

[5] = biological target: T1, Tyrosine-protein phosphatase non-receptor type substrate 1 (Homo sapiens) + Leukocyte surface antigen CD47 (Homo sapiens); assay: CD47-SIRPalpha protein protein interaction - HTRF assay qHTS validation (AID 1347058; active = well fitted curve in the direction sought with a large enough effect in the signal ratio, not every such curve was filed as active; the % refers to the signal ratio; also: series mostly up to about 38 µM)
Outline: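 Soluble extracellular domains (6His-CD47, Avi-tag-biotinylated SIRPalpha) in PBS pH 7.4 with 0.05% IGEPAL CA-630. Compounds were preincubated 30 min at RT with CD47 and anti-His-Eu, then SIRPalpha and SAV-XL665 were added. TR-FRET 665/615 ratio.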

[6] = NS1 protein of Zika virus - qHTS assay to identify small molecule inhibitors in human HEK 293 cells (AID 1347053); also: series mostly up to about 46 µM; nearly all actives have a fitted effect of over 55% in size
Outline: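 TR-FRET signal from two anti-ZIKV NS1 antibodies quantified NS1 in HEK 293 cells 24 h after MR766 infection at MOI = 0.5; compounds were added 1 h before virus. Uninfected cells and infected cells defined the NS1 normalization range.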

## COc1cc(/C=C/c2cc(O)cc(O[C@@H]3O[C@H](CO)[C@@H](O)[C@H](O)[C@H]3O)c2)ccc1O
[1]
  Potency: inactive

## CC1C/C=C/C=C\CCCCC(O)C/C=C/C(=O)O1 (stereo not given)
[1]
  Potency: inactive

## C1CCN2CC3C[C@@H](CN4CCCC[C@@H]34)[C@H]2C1
[1]
  Potency: inactive

## FC(F)(F)c1cc(C(F)(F)F)c2ccc3nc(-c4nnco4)cn3c2n1
[1]
  Potency: inactive

## c1ccc(Cc2ncc3c(n2)CCNCC3)cc1
[1]
  Potency: inactive

## C[C@@H]1C(=O)O[C@H]2CC34[C@H]5C[C@@H](C(C)(C)C)C36[C@@H](OC(=O)[C@@H]6O)OC4(C(=O)O5)[C@]21O (stereo not given in full)
[1]
  Potency: inactive

## CCS(=O)(=O)N1CCC([C@@H](C)n2c(C)c(C(=O)NCc3c(OC)cc(C)[nH]c3=O)c3ccccc32)CC1
[1]
  Potency: inactive

## C=CC1C(O[C@@H]2O[C@H](CO)[C@@H](O)[C@H](O)[C@H]2O)OC=C(C(=O)OC)C1CC(=O)O (stereo not given in full)
[1]
  Potency: inactive

## CC(=O)OCC1=C[C@H](O)[C@@H]2C(C(=O)O)=CO[C@@H](O[C@@H]3O[C@H](CO)[C@@H](O)[C@H](O)[C@H]3O)[C@H]12
[1]
  Potency: inactive

## CC(C)CNC(=O)/C=C/CCCCc1ccc2c(c1)OCO2
[1]
  Potency: inactive

## O=C(O)Cc1nn(Cc2nc3cc(C(F)(F)F)ccc3s2)c(=O)c2nccnc12
[1]
  Potency: inactive

## Cc1nnc(C(C)C)n1C1CC2CCC(C1)N2CCC(NC(=O)C1CCC(F)(F)CC1)c1ccccc1 (stereo not given)
[1]
  Potency: inactive

## COC1=CC(=O)C[C@@H](C)[C@]12Oc1cc(OC)cc(OC)c1C2=O
[1]
  Potency: inactive

## C=C1[C@@H]2CC[C@@]3(C)[C@H](c4ccoc4)OC(=O)C[C@]13O[C@H]1CC(=O)C(C)(C)[C@H](CC(=O)OC)[C@]12C
[1]
  Potency: inactive

## COc1cc(C)c(C(=O)O[C@H]2[C@@H](O)[C@H](n3ccc(=O)[nH]c3=O)O[C@@H]2CO)c(OC)c1
[1]
  Potency: inactive

## CC(C)C(C#N)O[C@@H]1O[C@H](CO[C@@H]2OC[C@](O)(CO)[C@H]2O)[C@@H](O)[C@H](O)[C@H]1O (stereo not given in full)
[1]
  Potency: inactive

## CC1CCC2(C)C(CC(O)C(O)C23CO3)C1(C)CCC1=CC(O)OC1=O (stereo not given)
[1]
  Potency: inactive

## CN[C@@H]1[C@@H](O)[C@@H](O[C@@H]2[C@@H](O)[C@H](O[C@H]3O[C@H](CN)[C@@H](O)[C@H](O)[C@H]3O)[C@@H](N)C[C@H]2NC(=O)[C@@H](O)CN)OC[C@]1(C)O
[1]
  Potency: inactive

## CCOC(=O)c1ccnc(CNCC(=O)N(CC)CCN(C)C)c1
[1]
  Potency: inactive

## C=CC(C)(CC/C=C(\C)CC/C=C(\C)CC(O)/C=C(\C)C(=O)O)O[C@@H]1O[C@H](CO)[C@@H](O)[C@H](O)[C@H]1O[C@@H]1O[C@H](CO)[C@@H](O)[C@H](O)[C@H]1O (stereo not given in full)
[1]
  Potency: inactive

## CN1Cc2c(N)cccc2C(c2ccccc2)C1 (stereo not given)
[2]
  outcome: inactive
[3]
  outcome: inactive
[4]
  outcome: inactive
[5]
  outcome: inactive

## CC(=O)OC(C)OC(=O)C(C)c1ccc(-c2ccccc2)c(F)c1 (stereo not given)
[6]
  outcome: inactive

Source: PubChem BioAssay (NCATS)
